Measured values published in the supplement of paper PMC10849652.
About 8,800 targets were measured; listed, in parts, are those with a hit and a random draw of the rest. About 0.5% of all pairs of compound and target were hits. Unmarked numbers belong to inactive results.

Legend:
Experiment in all cases: log2 fold change, soluble protein after heating vs DMSO (PISA); higher = thermal stabilisation; K562 lysate, 10 uM; active = over 0.2 and 3.5 SD of the protein, either way, in both replicates (recomputed)
[1] = compound: CN1CC[C@H](c2c(O)cc(O)c3c(=O)cc(-c4ccccc4Cl)oc23)[C@H](O)C1 [alvocidib]
How it was run: (§1)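 K562 pellets were dounce-homogenised in PBS pH 7.4 containing 1 mM MgCl2, and the crude extract, at 1 mg/mL protein, was exposed to 10 μM compound for 30 min. Aliquots were heated for 3 min across 48°C-58°C, pooled, brought to 0.5% NP-40 at 4°C and spun at 21,000xg for 90 min, with the supernatant taken as soluble protein. TMTpro 16plex LC-MS/MS with equalised channel sums quantified that protein. Values are log-two fold changes in thermal stability relative to solvent controls, taken from duplicates.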

[2] = compound: CN1CCc2c(c3ccccc3n2Cc2ccc(C(=O)NO)cc2)C1 [Tubastatin A]
How it was run: as §1

[3] = compound: CNC(=O)C1=CC=CC=C1NC2=NC(=NC=C2Cl)NC3=C(C=C(C=C3)N4CCOCC4)OC
How it was run: as §1

[4] = compound: CNC(=O)c1ccc(Nc2ncc(C(F)(F)F)c(NCc3nccnc3N(C)S(C)(=O)=O)n2)cc1 [defactinib]
How it was run: as §1

[5] = compound: CNc1nc(-c2ccc3c(N)n[nH]c3c2)cc(N2C[C@@H](C(=O)NC3CCCCC3)CC[C@H]2C)n1
How it was run: as §1

[6] = compound: COC(=O)N[C@@H](C)CNc1nccc(-c2cn(C(C)C)nc2-c2cc(Cl)cc(NS(C)(=O)=O)c2F)n1 [encorafenib]
How it was run: as §1

[7] = compound: COC(=O)[C@H](CCSC)NC(=O)C1=C(C=C(C=C1)NC[C@H](CS)N)C2=CC=CC=C2
How it was run: as §1

[8] = compound: COc1cc(Nc2ncc3c(n2)-c2ccc(Cl)cc2C(c2c(F)cccc2OC)=NC3)ccc1C(=O)O [alisertib]
How it was run: as §1

[9] = compound: COc1cc2nc(-c3cc(F)ccc3O)nc(N[C@@H]3CNC[C@H]3C(C)(C)O)c2cc1OC
How it was run: as §1

[10] = compound: COc1cc2ncnc(Nc3ccc(F)c(Cl)c3)c2cc1OCCCN1CCOCC1 [gefitinib]
How it was run: as §1

[11] = compound: CS(=O)(=O)CCNCc1ccc(-c2ccc3ncnc(Nc4ccc(OCc5cccc(F)c5)c(Cl)c4)c3c2)o1 [lapatinib]
How it was run: as §1

[12] = compound: CS(=O)(=O)N1CCN(Cc2cc3nc(-c4cccc5[nH]ncc45)nc(N4CCOCC4)c3s2)CC1 [pictilisib]
How it was run: as §1

[13] = compound: C[C@@H](Oc1cc(-c2cnn(C3CCNCC3)c2)cnc1N)c1c(Cl)ccc(F)c1Cl [crizotinib]
How it was run: as §1

[14] = compound: C[C@H](C1=CC=C(C=C1)C(=O)NC2=C3C=CNC3=NC=C2)N
How it was run: as §1

[15] = compound: C[C@H](Nc1ncnc2nc[nH]c12)c1cc2cccc(Cl)c2c(=O)n1-c1ccccc1 [duvelisib]
How it was run: as §1

[16] = compound: Cc1cc(Nc2cc(CN3CCOCC3)c3nc(C)c(Cc4ccc(Cl)cc4F)n3n2)n[nH]1 [gandotinib]
How it was run: as §1

[17] = compound: Cc1cc(Nc2cc(N3CCN(C)CC3)nc(Sc3ccc(NC(=O)C4CC4)cc3)n2)n[nH]1 [tozasertib]
How it was run: as §1

[18] = compound: Cc1ccc(-n2nc(C(C)(C)C)cc2NC(=O)Nc2ccc(OCCN3CCOCC3)c3ccccc23)cc1 [doramapimod]
How it was run: as §1

[19] = compound: Cc1ccc(NC(=O)c2ccc(CN3CC[C@H](N(C)C)C3)c(C(F)(F)F)c2)cc1Nc1nccc(-c2cncnc2)n1 [bafetinib]
How it was run: as §1

[20] = compound: Cc1cccc(CC(=O)N2CCc3c2ccc(-c2cn(C)c4ncnc(N)c24)c3F)n1
How it was run: as §1

Chain of UniProt Q99541 (Q99541 whole entry, looked up): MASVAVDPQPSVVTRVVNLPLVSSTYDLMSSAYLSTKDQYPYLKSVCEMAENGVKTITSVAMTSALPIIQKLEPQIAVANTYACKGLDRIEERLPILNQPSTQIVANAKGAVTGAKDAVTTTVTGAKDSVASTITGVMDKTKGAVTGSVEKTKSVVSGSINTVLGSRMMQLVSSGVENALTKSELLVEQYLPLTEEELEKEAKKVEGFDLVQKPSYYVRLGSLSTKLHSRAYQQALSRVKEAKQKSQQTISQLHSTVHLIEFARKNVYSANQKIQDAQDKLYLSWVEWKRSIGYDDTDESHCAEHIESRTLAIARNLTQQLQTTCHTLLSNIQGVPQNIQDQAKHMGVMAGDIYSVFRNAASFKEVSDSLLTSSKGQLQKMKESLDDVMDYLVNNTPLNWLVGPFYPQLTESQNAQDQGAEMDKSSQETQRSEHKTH
Chain of UniProt Q9BUL8 (Q9BUL8 whole entry, looked up): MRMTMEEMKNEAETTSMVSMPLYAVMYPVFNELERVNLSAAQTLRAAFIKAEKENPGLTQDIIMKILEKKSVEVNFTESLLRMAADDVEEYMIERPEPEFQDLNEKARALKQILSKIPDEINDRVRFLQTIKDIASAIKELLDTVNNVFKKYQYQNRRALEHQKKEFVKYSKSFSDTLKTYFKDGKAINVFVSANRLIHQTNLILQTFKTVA
Chain of UniProt P28328 (P28328 whole entry, looked up): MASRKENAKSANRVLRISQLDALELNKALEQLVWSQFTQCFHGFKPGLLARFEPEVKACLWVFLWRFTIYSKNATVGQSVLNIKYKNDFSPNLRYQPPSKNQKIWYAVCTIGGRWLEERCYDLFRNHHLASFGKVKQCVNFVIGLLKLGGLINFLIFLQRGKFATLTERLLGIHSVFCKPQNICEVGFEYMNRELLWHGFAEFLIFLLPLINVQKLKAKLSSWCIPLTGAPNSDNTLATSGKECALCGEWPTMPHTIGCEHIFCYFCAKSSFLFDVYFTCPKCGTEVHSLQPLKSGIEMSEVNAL
Chain of UniProt P48634 (P48634 whole entry, looked up): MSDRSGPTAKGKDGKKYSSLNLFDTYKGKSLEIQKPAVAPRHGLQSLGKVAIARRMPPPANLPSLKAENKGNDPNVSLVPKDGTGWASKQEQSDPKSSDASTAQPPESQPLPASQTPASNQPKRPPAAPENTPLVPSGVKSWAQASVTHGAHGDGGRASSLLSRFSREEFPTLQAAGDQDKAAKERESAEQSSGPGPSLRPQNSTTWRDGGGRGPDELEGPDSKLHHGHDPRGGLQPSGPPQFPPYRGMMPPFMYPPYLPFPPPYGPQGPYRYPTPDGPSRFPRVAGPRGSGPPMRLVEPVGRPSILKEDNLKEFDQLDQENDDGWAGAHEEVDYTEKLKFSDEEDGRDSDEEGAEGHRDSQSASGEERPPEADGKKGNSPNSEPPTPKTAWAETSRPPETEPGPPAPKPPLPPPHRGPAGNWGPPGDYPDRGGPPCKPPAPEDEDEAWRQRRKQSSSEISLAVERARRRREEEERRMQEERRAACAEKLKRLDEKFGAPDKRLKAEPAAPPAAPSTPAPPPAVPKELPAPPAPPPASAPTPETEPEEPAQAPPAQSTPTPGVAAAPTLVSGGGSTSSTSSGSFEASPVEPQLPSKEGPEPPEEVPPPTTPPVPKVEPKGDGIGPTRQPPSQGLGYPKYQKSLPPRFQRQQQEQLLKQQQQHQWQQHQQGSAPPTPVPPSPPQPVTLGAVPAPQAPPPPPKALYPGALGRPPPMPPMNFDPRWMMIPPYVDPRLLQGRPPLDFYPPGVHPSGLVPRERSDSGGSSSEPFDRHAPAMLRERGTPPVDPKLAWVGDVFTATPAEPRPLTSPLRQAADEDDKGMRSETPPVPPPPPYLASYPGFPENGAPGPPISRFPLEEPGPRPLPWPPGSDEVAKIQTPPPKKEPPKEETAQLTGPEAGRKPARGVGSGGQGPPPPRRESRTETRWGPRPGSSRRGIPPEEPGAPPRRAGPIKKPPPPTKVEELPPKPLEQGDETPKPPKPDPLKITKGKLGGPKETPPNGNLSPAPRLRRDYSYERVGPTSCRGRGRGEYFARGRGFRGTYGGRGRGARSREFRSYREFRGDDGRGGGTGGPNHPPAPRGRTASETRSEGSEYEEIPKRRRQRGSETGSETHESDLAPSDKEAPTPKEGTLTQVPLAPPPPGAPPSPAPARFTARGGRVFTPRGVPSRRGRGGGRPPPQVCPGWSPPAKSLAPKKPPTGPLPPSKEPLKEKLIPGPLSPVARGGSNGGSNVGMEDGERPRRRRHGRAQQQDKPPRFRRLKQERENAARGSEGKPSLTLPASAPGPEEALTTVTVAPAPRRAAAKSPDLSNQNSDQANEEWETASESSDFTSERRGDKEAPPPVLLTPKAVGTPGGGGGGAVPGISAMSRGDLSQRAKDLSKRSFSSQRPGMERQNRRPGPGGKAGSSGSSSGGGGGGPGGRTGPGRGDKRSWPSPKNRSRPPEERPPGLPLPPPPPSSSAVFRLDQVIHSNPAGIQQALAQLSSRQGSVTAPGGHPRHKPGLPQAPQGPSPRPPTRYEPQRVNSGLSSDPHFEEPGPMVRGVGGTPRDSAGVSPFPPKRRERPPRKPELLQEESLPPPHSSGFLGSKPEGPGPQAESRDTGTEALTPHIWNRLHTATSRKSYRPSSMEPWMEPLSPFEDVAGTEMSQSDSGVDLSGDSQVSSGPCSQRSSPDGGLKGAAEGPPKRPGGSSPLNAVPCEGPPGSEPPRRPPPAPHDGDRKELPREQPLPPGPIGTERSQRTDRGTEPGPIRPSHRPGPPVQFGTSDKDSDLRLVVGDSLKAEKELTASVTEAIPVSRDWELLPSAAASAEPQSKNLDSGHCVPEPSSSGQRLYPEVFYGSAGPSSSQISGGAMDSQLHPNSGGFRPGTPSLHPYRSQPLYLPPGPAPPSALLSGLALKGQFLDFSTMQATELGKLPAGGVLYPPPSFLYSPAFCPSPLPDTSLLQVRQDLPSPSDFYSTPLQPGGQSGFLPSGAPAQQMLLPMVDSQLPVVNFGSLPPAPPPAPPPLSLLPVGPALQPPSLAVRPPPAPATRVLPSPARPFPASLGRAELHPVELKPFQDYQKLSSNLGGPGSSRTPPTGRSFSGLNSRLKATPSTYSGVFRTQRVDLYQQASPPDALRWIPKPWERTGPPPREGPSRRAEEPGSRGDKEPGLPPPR
Chain of UniProt Q15173 (Q15173 whole entry, looked up): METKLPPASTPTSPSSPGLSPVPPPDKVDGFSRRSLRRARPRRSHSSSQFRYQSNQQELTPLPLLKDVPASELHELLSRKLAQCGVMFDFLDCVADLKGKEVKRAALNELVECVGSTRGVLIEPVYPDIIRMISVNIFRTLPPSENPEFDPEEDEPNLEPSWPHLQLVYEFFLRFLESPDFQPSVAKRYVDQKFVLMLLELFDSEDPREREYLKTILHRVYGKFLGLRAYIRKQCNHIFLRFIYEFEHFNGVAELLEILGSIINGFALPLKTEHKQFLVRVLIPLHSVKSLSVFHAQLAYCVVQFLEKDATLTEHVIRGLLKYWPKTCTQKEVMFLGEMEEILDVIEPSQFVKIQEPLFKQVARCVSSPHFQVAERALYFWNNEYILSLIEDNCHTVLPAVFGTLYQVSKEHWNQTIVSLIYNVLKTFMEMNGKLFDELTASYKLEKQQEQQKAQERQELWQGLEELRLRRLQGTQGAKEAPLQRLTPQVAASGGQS
Chain of UniProt Q05397 (Q05397 whole entry, looked up): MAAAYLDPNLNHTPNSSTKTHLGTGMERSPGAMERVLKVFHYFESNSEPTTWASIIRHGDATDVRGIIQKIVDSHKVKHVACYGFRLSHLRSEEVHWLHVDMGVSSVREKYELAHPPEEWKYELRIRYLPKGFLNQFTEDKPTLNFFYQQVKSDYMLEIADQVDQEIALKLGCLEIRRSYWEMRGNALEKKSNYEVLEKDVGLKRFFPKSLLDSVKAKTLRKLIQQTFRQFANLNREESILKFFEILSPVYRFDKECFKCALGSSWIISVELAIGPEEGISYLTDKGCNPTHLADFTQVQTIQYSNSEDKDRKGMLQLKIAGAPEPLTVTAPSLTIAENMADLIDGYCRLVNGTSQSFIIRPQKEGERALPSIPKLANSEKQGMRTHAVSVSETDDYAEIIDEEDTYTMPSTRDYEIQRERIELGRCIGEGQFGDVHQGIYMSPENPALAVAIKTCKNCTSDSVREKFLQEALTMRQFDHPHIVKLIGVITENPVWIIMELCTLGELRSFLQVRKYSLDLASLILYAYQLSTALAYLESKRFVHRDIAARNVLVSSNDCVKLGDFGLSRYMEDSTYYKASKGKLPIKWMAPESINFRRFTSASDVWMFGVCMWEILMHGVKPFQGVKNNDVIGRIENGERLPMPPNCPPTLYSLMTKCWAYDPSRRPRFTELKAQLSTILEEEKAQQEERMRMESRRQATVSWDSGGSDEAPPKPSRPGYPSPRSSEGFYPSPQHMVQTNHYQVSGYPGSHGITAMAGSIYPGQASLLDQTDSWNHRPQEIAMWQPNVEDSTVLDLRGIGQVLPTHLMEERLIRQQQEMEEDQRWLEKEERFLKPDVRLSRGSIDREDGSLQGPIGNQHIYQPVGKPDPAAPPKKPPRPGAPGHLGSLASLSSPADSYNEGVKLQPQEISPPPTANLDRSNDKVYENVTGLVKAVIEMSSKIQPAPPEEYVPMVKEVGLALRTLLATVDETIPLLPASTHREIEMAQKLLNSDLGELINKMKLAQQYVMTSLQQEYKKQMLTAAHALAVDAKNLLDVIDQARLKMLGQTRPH
Chain of UniProt Q15004 (Q15004 whole entry, looked up): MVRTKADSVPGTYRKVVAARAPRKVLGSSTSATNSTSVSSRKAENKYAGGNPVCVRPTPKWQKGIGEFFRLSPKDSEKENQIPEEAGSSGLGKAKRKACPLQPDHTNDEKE

Target | log2 fold change [1] | log2 fold change [2] | log2 fold change [3] | log2 fold change [4] | log2 fold change [5] | log2 fold change [6] | log2 fold change [7] | log2 fold change [8] | log2 fold change [9] | log2 fold change [10] | log2 fold change [11] | log2 fold change [12] | log2 fold change [13] | log2 fold change [14] | log2 fold change [15] | log2 fold change [16] | log2 fold change [17] | log2 fold change [18] | log2 fold change [19] | log2 fold change [20]
PDCD10 (UniProt Q9BUL8) | -0.053 | -0.002 | 0.013 | 0.029 | -0.005 | -0.019 | 0.034 | 0.01 | 0.05 | -0.025 | -0.016 | -0.014 | -0.005 | -0.254 (active) | -0.007 | 0.112 | 0.023 | -0.013 | -0.033 | 0.031
PIK3CG (UniProt P48736) | -0.033 | -0.044 | 0.04 | 0.009 | -0.015 | 0.046 | 0.041 | 0.001 | – | – | – | – | -0.128 | -0.158 | 0.183 | 0.14 | -0.038 | 0.04 | -0.111 | 0.075
PHKB isoform 3 (UniProt Q93100) | 0.04 | -0.099 | 0.223 | -0.006 | -0.018 | -0.019 | 0.015 | 0.006 | 0.107 | 0.03 | -0.042 | 0.025 | 0.026 | -0.126 | -0.025 | 0.127 | -0.021 | -0.061 | -0.012 | 0.027
PPIE (UniProt Q9UNP9) | -0.131 | 0.025 | -0.047 | -0.018 | 0.023 | -0.025 | -0.041 | -0.036 | 0.005 | 0.034 | 0.03 | 0 | -0.02 | -0.234 | 0.006 | 0.144 | 0.014 | 0.062 | 0.009 | 0.102
PTK2 (UniProt Q05397) | 0.02 | -0.033 | 0.54 (active) | 0.518 (active) | -0.055 | -0.057 | -0.126 | 0.17 | 0.113 | -0.022 | -0.116 | 0.038 | 0.414 | 0.007 | -0.076 | 0.396 | 0.026 | – | -0.008 | -0.117
PWP1 (UniProt Q13610) | 0.063 | -0.017 | -0.012 | 0.002 | -0.046 | 0.046 | -0.013 | -0.014 | 0.008 | -0.017 | 0.041 | -0.001 | 0.003 | 0.488 (active) | 0.055 | -0.052 | 0 | -0.125 | 0.032 | -0.084
PLIN2 (UniProt Q99541) | -0.008 | -0.107 | -0.014 | 0.049 | 0.002 | 0.061 | -0.107 | 0.044 | -0.071 | 0.104 | -0.009 | -0.041 | -0.038 | 0.023 | 0.014 | -0.254 (active) | 0.096 | -0.003 | -0.067 | 0.011
PFKP (UniProt Q01813) | 0.019 | 0.031 | 0.029 | -0.009 | -0.016 | -0.041 | -0.001 | -0.004 | 0.009 | -0.006 | -0.011 | -0.014 | 0.014 | 0.033 | -0.02 | -0.034 | -0.012 | -0.015 | 0.005 | -0.012
PEX2 (UniProt P28328) | -0.041 | -0.104 | 0.172 | 0.181 | 0.118 | – | – | 0.115 | 0.116 | -0.372 | -0.081 | 0.035 | -0.041 | -0.04 | -0.031 | 0.096 | – | -0.151 | -0.218 | 0.149
PIK3CD (UniProt O00329) | -0.105 | 0.012 | 0.021 | 0.052 | -0.047 | – | – | -0.027 | 0.027 | – | -0.043 | 0.142 | -0.037 | 0.035 | 0.477 (active) | 0.389 | – | 0.03 | -0.136 | -0.016
PMS1 (UniProt P54277) | -0.038 | -0.046 | -0.008 | 0 | -0.039 | 0.046 | 0.022 | -0.01 | – | 0.049 | – | -0.028 | -0.004 | 0.018 | 0.018 | -0.063 | -0.053 | -0.03 | -0.064 | -0.013
PCLAF (UniProt Q15004) | -0.005 | 0.041 | 0.017 | 0.014 | 0.056 | 0.005 | -0.077 | -0.097 | – | 0.001 | – | 0.015 | 0.024 | -0.079 | 0.037 | 0.108 | -0.029 | 0.009 | -0.01 | 0.05
PRRC2A (UniProt P48634) | -0.006 | -0.014 | -0.001 | 0.046 | -0.012 | 0.048 | -0.044 | 0.016 | 0.005 | -0.008 | -0.02 | -0.017 | 0.06 | 0.011 | -0.001 | 0.007 | -0.013 | -0.073 | 0.031 | -0.058
PPP2R3C (UniProt Q969Q6) | -0.018 | -0.145 | -0.046 | 0.072 | 0.081 | 0.105 | 0.013 | 0.069 | -0.23 | 0.105 | 0.048 | -0.029 | – | -0.1 | 0.028 | -0.097 | 0.036 | – | 0.022 | 0.023
PDE4DIP isoform 4 (UniProt Q5VU43) | -0.038 | 0.004 | -0.003 | -0.018 | 0.036 | 0.006 | 0.004 | 0.023 | -0.007 | -0.059 | -0.003 | -0.076 | -0.048 | -0.069 | -0.017 | 0.116 | -0.005 | 0 | -0.073 | 0.05
PPP2R5B (UniProt Q15173) | 0.069 | -0.012 | -0.03 | -0.091 | -0.056 | -0.017 | 0.288 (active) | – | 0.046 | – | -0.089 | -0.064 | 0.075 | -0.017 | 0.021 | -0.168 | 0.04 | 0.005 | 0.054 | -0.036
PFKFB4 (UniProt Q16877) | -0.03 | -0.009 | 0.029 | 0.011 | -0.027 | 0.02 | -0.019 | – | -0.016 | – | -0.008 | -0.061 | -0.034 | -0.027 | 0.011 | -0.044 | -0.012 | 0.009 | -0.003 | 0.039
